# From PubChem
# A selection: hits, their analogues and other compounds. The true share with any hit is near 1.9%.
# LDHA inh: LDHA (human) enzyme inhibition; P00338; purified LDHA, NADH/diaphorase-resazurin fluorescence; stronger effect = lower value; activity change, % (values are at about 110 or 230 µM); hit rate 0.15% among 480,000; AID 1347041; in the data active = activity change below about -30%; inconclusive = mostly about -25% to -30%;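 also: plate controls were DMSO wells for no effect and wells without enzyme for full effect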
#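 Remaining NADH was detected by diaphorase (0.133 mg/mL) converting 37 µM resazurin to fluorescent resorufin, read at 0 and 20 minutes. The preceding 5-minute room-temperature reaction used 2 nM LDHA, 0.2 mM sodium pyruvate and 0.06 mM NADH at pH 7.4.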
# FUS suppressor: rescues growth of FUS-expressing yeast; Potency, µM (series often up to 76.6 µM), most hits filed as activators; S. cerevisiae FUS-expressing, growth rescue, OD600, 24 h; hit rate 0.24% among 390,000;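 also: potency is read from the fitted curve at half-maximal effect; plate controls were DMSO vehicle for no effect and reference control for full effect; nearly all actives have a fitted effect of over 55% in size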
#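 Steps: raffinose overnight preculture; dilution to OD 0.005 in 2% galactose minimal medium; compound addition (concentration series); 24hr at 30C, 99% humidity; absorbance read at 600 nm.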
# TDP-43 yeast inh: inhibitors of TDP-43 toxicity in yeast; TDP-43 expressing yeast growth rescue, BacTiter-Glo, 24 h; Potency, µM (titrated, usually from 46.1 µM), inactives show top-dose growth rescue (activation), most hits filed as activators; hit rate 1.8% among 410,000; AID 652104; also: potency is read from the fitted curve at half-maximal effect; % of control where 0% means no effect; nearly all actives have a fitted effect of over 50% in size
#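 Growth rescue of TDP-43-toxic yeast measured as ATP luminescence (BacTiter-Glo). Cells grown to mid-log in raffinose, induced in galactose at OD600=0.02, exposed to compound 24 hr at 30 deg C.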
# Abeta rescue: compounds reversing amyloid beta toxicity in yeast; Potency, µM (top dose mostly 46.1 µM), most hits filed as activators; yeast expressing A-beta42, growth rescue, OD600, 48 h; response scale: 0% DMSO, 100% iron-clioquinol control; hit rate 0.063% among 410,000; also: potency is read from the fitted curve at half-maximal effect; nearly all actives have a fitted effect of over 55% in size
#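 Growth rescue measured by 600 nm absorbance after 48 h yeast culture at 30 C with compound. Values normalized between DMSO and an equimolar ferric chloride plus clioquinol control.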
# PTHR1 ag: agonists of human PTHR1 parathyroid hormone receptor; Q03431; HEK293 GP2 PTHR1 cells, GloSensor cAMP luminescence, 1 h; Potency, µM (top dose mostly 115 µM), for inactives: at the top dose activation, usual class: activators; hit rate 0.075% among 410,000; AID 743266; also: potency is read from the fitted curve at half-maximal effect; nearly all actives have a fitted effect of over 55% in size
# Target sequence (Q03431 whole entry, looked up): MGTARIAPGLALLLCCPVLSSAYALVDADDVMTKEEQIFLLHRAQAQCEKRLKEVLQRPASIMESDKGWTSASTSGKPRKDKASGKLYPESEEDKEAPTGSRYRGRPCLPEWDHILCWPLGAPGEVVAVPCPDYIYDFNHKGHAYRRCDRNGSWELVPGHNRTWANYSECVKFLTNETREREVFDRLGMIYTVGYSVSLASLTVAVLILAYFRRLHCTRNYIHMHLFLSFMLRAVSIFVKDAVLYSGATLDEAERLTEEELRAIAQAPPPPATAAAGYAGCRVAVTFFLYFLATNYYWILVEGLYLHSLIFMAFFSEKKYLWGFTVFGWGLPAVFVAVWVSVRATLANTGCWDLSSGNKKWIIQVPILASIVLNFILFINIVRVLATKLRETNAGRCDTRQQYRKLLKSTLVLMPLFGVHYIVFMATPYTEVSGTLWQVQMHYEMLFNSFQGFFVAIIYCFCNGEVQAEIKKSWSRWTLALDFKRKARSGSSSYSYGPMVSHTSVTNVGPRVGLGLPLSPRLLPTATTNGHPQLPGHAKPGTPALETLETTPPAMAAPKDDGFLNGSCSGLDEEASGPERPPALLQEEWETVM
#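 HEK-293-derived GP2 cells expressing PTHR1 and a GloSensor cAMP reporter, 3,000/well, plated overnight, given luciferin plus IBMX (each 0.5 mM as added) for 1 h at 37 °C, then compound for 1 h at 37 °C. Luminescence was read after 15 min at room temperature.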
# aSyn rescue: rescues yeast growth from alpha-synuclein toxicity; Potency, µM (titrated, usually from 46.1 µM), inactives show at the highest dose growth rescue (activation), hits mostly activators; hit rate 0.14% among 370,000; AID 652106; Yeast expressing alpha-synuclein, growth rescue, BacTiter-Glo, 24 h; also: potency is read from the fitted curve at half-maximal effect; % of control where 0% means no effect; nearly all actives have a fitted effect of over 65% in size
#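 Galactose-induced alpha-syn yeast (OD600=0.02, raffinose-pregrown) + pinned cpd, 24 hr, 30 deg C; growth by BacTiter-Glo luminescence. Growth restoration scores as activation.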
# The depositor's hits bear a star; i = inactive; ? = inconclusive; · = not tested or not shown; [ ] = dose if it differs, or a comment. Unless noted, calls follow the shape of the dose curve; as a rule, active = well fitted curve in the direction sought with a large enough effect; inconclusive = small, poorly fitted or top-dose-only effect, or another doubt; inactive = no such curve, though single readings can be large; an effect the other way counts as inactive or inconclusive.
SMILES,LDHA inh,FUS suppressor,TDP-43 yeast inh,Abeta rescue,PTHR1 ag,aSyn rescue
CCc1nc2ccccc2c(=O)n1NC(=O)c1c(O)c2ccccc2n(CC)c1=O,-40*,i,-10%[9.22 µM],i,i,-73%
COc1ccccc1CCNC(=O)C1CCC(=O)N(Cc2ccccc2OC)C1 (stereo not given),-5,i,1%,i,-24%,-2%
Cc1ccc2c(c1)CCCN2C(=O)c1n[nH]c(=O)c2ccccc12,8,·,·,·,·,·
COc1ccc(C=CC(=O)c2ccc(OC)c(OC)c2O)cc1OC,-6,i,13µM*,i,-24%,?
CCOC(=O)CCCCCC(=O)Nc1ccc2c(c1)C(=O)N([C@@H](C)CO)C[C@H](C)[C@H](CN(C)C(=O)NC(C)C)OCCCC[C@H](C)O2,0,?,17%,i,-28%,1%
O=C1CC(=Nc2ccccc2)NN1c1ccccc1,-5,13µM*,16µM*,?,-1%[57.5 µM],12%
COc1ccc(-c2cc(C(=O)N3CCN(c4ncccn4)CC3)c3ccccc3n2)cc1,2,i,13µM*,i,-9%,-12%
CCCN1C(=O)/C(=C2\SC(N3CCCCC3)=NC2=O)c2ccccc21,-1,i,-12%,i,-18%[57.5 µM],-10%
COC(=O)c1ccc(Cl)c(NS(=O)(=O)c2ccc3c(c2)OCCO3)c1,3,i,25µM*,i,-20%,6%
O=C(OCC(=O)c1cccc2ccccc12)c1ccc(CO)cc1,0,i,14µM*,i,i,16%
CCOC(=O)c1c(N)sc2c(O)c(Br)ccc12,9,i,11µM*,i,-20%[57.5 µM],-21%
Cc1c(O)ccc2c(CN3CCCCC3)cc(=O)oc12,11,·,·,·,·,·
Cc1cccc(NC(=O)C(C)OC(=O)C2=CN3CCS(=O)(=O)N=C3C=C2)c1 (stereo not given),-6,·,·,·,·,·
Fc1cc(Br)ccc1Nc1c2c(nc3nc(-c4cccs4)nn13)CCCC2,1,i,20µM*,i,-93%,·
CC(=O)Nc1ccc2nc(-c3ccccc3)oc2c1,2,·,·,·,·,·
COc1ccc(-c2ccc(CN3C(C(C)C)C(=O)N(Cc4cn(CCC5OCCO5)nn4)CCS3(=O)=O)cc2)cc1 (stereo not given),2,?,35µM*,i,-36%,6%
Cc1ccccc1C(=O)Nc1ccc2nc(Nc3cccc(C(F)(F)F)c3)cc(C)c2c1,-2,i,18µM*,i,-33%,·
Nc1nc2ccc(O)cc2s1,-1,·,-3%,i,i,3%
Cc1nc(Nc2ccc(S(N)(=O)=O)cc2)sc1C(=O)Nc1ccccc1,-8,i,-9%,i,-10%,-2%
N#Cc1ccc(-c2nc3ccc(Cl)cn3c2Cc2cccc(Cl)c2)cc1,-4,i,13%,i,-3%,-2%
O=C(NC1CCCC1)c1cc2c(ccc3ccccc32)o1,4,·,11%,i,-30%,-3%
Cc1onc(-c2ccc3c(c2)OCO3)c1-c1ccc2[nH]ccc2c1,-1,i,22µM*,i,-35%,-24%
Cc1[nH]c2ccccc2c1C(=O)CCl,0,i,16µM*,i,-28%,2%
O=C1c2ccccc2C(=O)c2c1ccc(O)c2O,5,i,-70%,i,-17%,-11%
Cc1nc(SCc2nc(-c3ccccc3)oc2C)[nH]c(=O)c1C,7,·,·,·,·,·
SMILES,LDHA inh,FUS suppressor,TDP-43 yeast inh,Abeta rescue,PTHR1 ag,aSyn rescue
COc1ccccc1C(=O)N1CCN(c2nc3cc(C)c(C)cc3cc2C#N)CC1,1,?,?,i,-18%[57.5 µM],19%
COc1ccc(/C=N\NC(=S)SCN2C(=O)C3CCC(C)(C2=O)C3(C)C)cc1 (stereo not given),0,i,?,i,-31%,?
CC(=O)c1ccc(N2CCN(C(=O)CCc3ncc(-c4ccc(F)cc4)o3)CC2)c(F)c1,2,·,·,·,·,·
COc1ccc(NC(=O)NCc2cccn2C)c(OC)c1,7,28µM*,-3%,i,i,-2%
COc1ccc(-c2nc3cc(NC(=O)c4ccccc4)ccc3o2)cc1,-39*,·,·,·,·,·
Cc1oc(-c2ccccc2Cl)nc1CSCC(=O)N1CCCC1,-4,i,13µM*,i,i,-1%
CCCCCOC(=O)Cc1c(O)c2ccccc2n(C)c1=O,1,i,11µM*,i,-22%[57.5 µM],13%
